We go through 17 compounds from PubChem BioAssay (EPA / NIEHS).

As usually defined, the AC50 is the midpoint of the concentration-response curve, whichever way the signal moves.

Inconclusive results are not listed. The source made the active and inactive calls. Rule for the calls, unless noted: active = hit-call score of the fitted dose curve at least 0.9, where 1 is the maximum; inactive = score below 0.9.

Assay [1] can be described thus: CCTE_Harrill_HTTr_Apoptosis_MCF7: CCTE's 6-hour Apoptosis Assessment for the High-Throughput Transcriptomics (HTTr) Platform, in MCF-7 cells cultured in DMEM + 10% fetal bovine serum, Harrill Lab (AID 2284011). Put shortly: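 MCF-7 cells in DMEM + 10% fetal bovine serum were exposed to chemicals for 6 hours over an eight-point dilution series. Caspase-3/7 activation was imaged by high content imaging with CellEvent Caspase 3/7 Green; bidirectional fitting used DMSO as baseline.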

Assay [2] in a line: CCTE_Harrill_HTTr_CellCount_MCF7: CCTE's Cell Proliferation Assessment for the High-Throughput Transcriptomics (HTTr) Platform, Harrill Lab (AID 2284012; active = hit-call score of the fitted dose curve at least 0.9, where 1 is the maximum;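 note: count of Hoechst-stained nuclei per well by high-content imaging in MCF-7 cells; cells exposed to compound for six hours; intended direction is loss of nuclei count meaning fewer cells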). An outline of the steps:
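For this full-screen endpoint, MCF-7 cultures received eight compound dilutions for six hours. Well nuclei counts from Hoechst imaging were analyzed relative to DMSO.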

The nature of assay [3]: CCTE_Shafer_MEA_acute_burst_number: CCTE's Neural Acute Assay for Single-Electrode Bursts, Shafer Lab (AID 2284013). Put shortly: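 Burst totals were derived with adaptive spike detection (8x rms threshold) on filtered signals from rat cortical cultures; change relative to pre-treatment baseline after 40-min compound exposure (0.03-40 uM) was fitted in the negative direction against DMSO.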

The nature of assay [4]: CCTE_Shafer_MEA_acute_per_burst_spike_number_mean: CCTE's Neural Acute Assay for Average Number of Spikes Per Burst, Shafer Lab (AID 2284015).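 Note: hits are decreases in mean spikes per burst versus baseline.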 Put shortly:
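Primary rat cortical neurons on 48-well MEA plates, treated on DIV 13 or 15 at 0.03-40 uM. Spontaneous activity recorded 40 min before and 40 min after compound at 37 C; percent change in mean spikes per single-electrode burst per well, fitted in the loss direction versus DMSO.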

Assay [5] can be described thus: CCTE_Shafer_MEA_acute_interburst_interval_mean: CCTE's Neural Acute Assay for Mean Interburst Interval, Shafer Lab (AID 2284016).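 Note: percent change of mean interburst interval versus each well's own pre-dose baseline; curves fitted for decrease in interburst interval relative to DMSO.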 An outline of the steps: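 Primary rat cortical neurons on 16-electrode MEA wells were recorded 40 min at baseline on DIV 13 or 15, then 40 min after compound (0.03-40 uM), at 37 C. Value is percent change in mean interburst interval per well, DMSO as negative control.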

Assay [6] is described as follows: CCTE_Shafer_MEA_acute_burst_percentage_mean: CCTE's Neural Acute Assay for Percentage of Spikes in a Burst, Shafer Lab (AID 2284017).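 For AC50: curve fitted for loss of signal so potency reflects decreased burst percentage.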 Put shortly:
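Primary rat cortical neurons on 16-electrode MEA wells; 40 min baseline recorded at DIV 13 or 15, then 40 min after compound (0.03-40 uM) at 37 C. Well-mean fraction of spikes in single-electrode bursts; percent change from baseline, DMSO as negative control.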

Assay [7] can be described thus: CCTE_Shafer_MEA_acute_burst_percentage_std: CCTE's Neural Acute Assay for Standard Deviation of Burst Percentage, Shafer Lab (AID 2284018).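 Note: fitted in the negative direction so actives lower burst percentage SD.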 Put shortly: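 Primary rat cortical neurons on 16-electrode MEA wells were recorded 40 min at baseline (DIV 13 or 15), then 40 min after compound (0.03-40 uM), at 37 C. Well value is SD across electrodes of spikes-in-bursts/total spikes; endpoint is percent change, DMSO-referenced.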

The nature of assay [8]: CCTE_Shafer_MEA_acute_per_network_burst_spike_number_std: CCTE's Neural Acute Assay for Standard Deviation of Number of Spikes in a Network Burst, Shafer Lab (AID 2284020).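 Note: fitted for decrease in spike-number SD versus DMSO so actives lower it.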 Put shortly: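 Acute MEA exposure, rat cortical neurons, 0.03-40 uM. Per-well % change versus own baseline; DMSO as negative control.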
Assay [9] in a line: CCTE_Shafer_MEA_acute_per_network_burst_electrodes_number_mean: CCTE's Neural Acute Assay for Mean Number of Electrodes in a Network Burst, Shafer Lab (AID 2284021).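 Note: curves fitted for decreases only so hits reduce electrodes per burst.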 An outline of the steps: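 Rat primary cortical neurons on 16-electrode MEA wells were recorded 40 min at baseline on DIV 13 or 15, then 40 min after compound (0.03-40 uM), at 37 C. Value is percent change per well, fitted in loss direction versus DMSO.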

Assay [10] is described as follows: CCTE_Shafer_MEA_acute_network_burst_percentage: CCTE's Neural Acute Assay for Percentage of Network Bursts, Shafer Lab (AID 2284022).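 Note: curves fitted for loss so actives lower network burst percentage.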 An outline of the steps: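 Primary rat cortical neurons on 16-electrode MEA wells, treated on DIV 13 or 15 with compound (0.03-40 uM); 40-min baseline and 40-min post-exposure recordings at 37 C. Value is percent change in spikes within network bursts versus baseline, DMSO negative control.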

The nature of assay [11]: CCTE_Shafer_MEA_acute_cross_correlation_area: CCTE's Neural Acute Assay for Area of Cross Correlation, Shafer Lab (AID 2284024).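 Note: area under pooled inter-electrode spike cross-correlation near zero lag as percent change from own baseline; curves fitted for loss of cross-correlation area so actives lower synchrony.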 Put shortly:
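Primary rat cortical neurons on 48-well MEA plates (16 electrodes/well) were recorded 40 min at baseline on DIV 13 or 15, then 40 min with compound (0.03-40 uM) at 37 C; cross-correlation area expressed as percent change from baseline.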

The nature of assay [12]: CCTE_Shafer_MEA_acute_synchrony_index: CCTE's Neural Acute Assay for Synchrony, Shafer Lab (AID 2284027).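 Note: network synchrony index of spontaneous spiking in primary rat cortical neurons on MEAs; fitted for loss of signal so actives lower synchrony relative to DMSO.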 An outline of the steps:
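Acute exposure of rat primary cortical neurons (DIV 13 or 15) at 0.03-40 uM. Synchrony index, 40 min before vs after, as % change relative to DMSO control.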

Assay [13] in a line: CCTE_Deisenroth_AIME_384WELL_CTox_Active: Cytotoxicity Assessment (CTOX) in CCTE's 384-well Estrogen Receptor Transactivation Assay with AIME metabolic competence (metabolism positive), Deisenroth Lab (AID 2284037; active = hit-call score of the fitted dose curve at least 0.9, where 1 is the maximum;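 note: chemicals first conditioned 2 h by alginate-bound induced rat liver S9 before cells; activity means signal loss indicating cell death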). Put shortly:
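VM7Luc4E2 breast cells received medium pre-incubated 2 h with chemical over alginate microspheres holding induced male Sprague Dawley rat liver S9; viability read 24 h later by protease-substrate fluorescence. Loss of signal, bidirectional fit, 0.002–200 uM.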

With `O=C(O)Cc1cc(I)c(Oc2cc(I)c(O)c(I)c2)c(I)c1`, the outcome in assay [1] and in [2] was inactive.

For `CCOC(=O)CC(O)(CC(=O)OCC)C(=O)OCC`, the outcome in assay [1] and in assay [2] was inactive.

On to `COCC(C)O` (stereo not given), for which the result in [1] and in assay [2] was inactive.

As for `CC(=O)NC1(c2cccc(F)c2)CCN(CC[C@@]2(c3ccc(Cl)c(Cl)c3)CN(c3ccccc3)C(=O)CO2)CC1`, the outcome in assay [1], in assay [2], in [4], in assay [5], in [8] and in [9] was inactive. Moreover, the AC50 in assay [3] is 1.24 µM (active); in [6] it was 8.94 µM (active); in assay [7], 20 µM (active); in assay [10] it was 8.3 µM (active); in [11], 1.03 µM (active); in assay [12], 9.53 µM (active).

Take `CC(=O)CC(C)(C)O`: the result in assay [1] and in [2] was inactive.

Consider `O=C(OCCOCCOC(=O)c1ccccc1)c1ccccc1`, for which the result in assay [1] and in assay [2] was inactive.

On to `Oc1cccc(O)c1`, for which, in assay [1], the outcome was inactive.

Consider `Oc1cc2ccccc2c2ccccc12`, for which the outcome in assay [1], in assay [2], in assay [3], in assay [4], in assay [5] and in [6] was inactive. Further, the outcome in assay [7], in assay [8], in [9], in [10], in [11] and in [12] was inactive. For the same compound, the concentration at half-maximal activity (AC50) in assay [13] is 19 µM (active).

For the compound `CC(C)CCCCCCOC(=O)CCCCC(=O)OCCCCCCC(C)C`, the outcome in assay [1], in [2], in assay [3], in [4], in assay [5] and in assay [6] was inactive. The result in assay [7], in [8], in assay [9], in [10], in assay [11] and in assay [12] was inactive.

Take `CCC(=C(c1ccc(O)cc1)c1ccc(OCCN(C)C)cc1)c1ccccc1`: the half-maximal activity concentration (AC50) was 35.7 µM (active) in assay [1]; 21 µM (active) in [4]; 20.6 µM (active) in assay [6]; 23.8 µM (active) in assay [8]; 20.9 µM (active) in assay [12]. In addition, the outcome in [2], in assay [3], in assay [5], in assay [7], in [9] and in assay [10] was inactive. For the same compound, the call in assay [11] was inactive.

On to `CCc1nn(C2CCCCC2)c2cc(C3(C#N)CCC(C(=O)O)CC3)ccc12` (stereo not given), for which the outcome in assay [1] and in assay [2] was inactive.

Regarding `NC(=O)N1C(=O)C(C(=O)c2cc(Cl)cs2)c2cc(F)c(Cl)cc21` (stereo not given), the result in [1] and in assay [2] was inactive.

As to `CCCCCCCCCCCCN1CCCC1=O`, the outcome in assay [1], in [2], in assay [3], in [4], in assay [5] and in [6] was inactive. In addition, the call in [7], in assay [8], in assay [9], in assay [10], in [11] and in assay [12] was inactive. For the same compound, the AC50 in assay [13] was 100 µM (active).

In the case of `CCCCCCCCOC(=O)CCCCCCCCC(=O)OCCCCCCCC`, the result in assay [1] and in assay [2] was inactive.

As for `CCC(C)(C)C1CCC(O)CC1` (stereo not given), the result in assay [1] and in assay [2] was inactive.

Turning to `NC(=O)N(O)[C@@H]1C=C[C@H](Oc2cccc(Oc3ccc(F)cc3)c2)C1`, the outcome in [1], in assay [2], in [3], in [7], in assay [9] and in [10] was inactive. For the same compound, the result in assay [11] was inactive. In addition, the AC50 in [4] is 10 µM (active); in assay [5], 2.69 µM (active); in [6], 12.9 µM (active); in assay [8] it was 10 µM (active); in assay [12], 10 µM (active).

For `CC(C)(C)c1cccc(C(C)(C)C)c1O`, the result in [1] and in assay [2] was inactive.
